Each structure is given as a SMILES string. Inconclusive results are not listed. A call without a number means that no potency is given here. Active and inactive are the calls of the source. The call rests on the fitted dose curve; in most records, active means well fitted activation curve with a large enough effect in the repeat runs; inconclusive means weak or mixed curves; inactive means flat fitted curve, though single readings scatter.
Potency means the concentration at half of the fitted maximal effect.

The assay can be described thus: A CellTox Green Cytotoxicity Assay to monitor cytotoxicity in HepG2 cells - 40 hour (AID 1224879). Further: nearly all actives have a fitted effect of over 40% in size. The following applies: CellTox Green fluorescence; series mostly up to 76.8 µM. From the text: National Center for Advancing Translational Sciences [NCATS]
NIH Chemical Genomics Center [NCGC]
U.S. Environmental Protection Agency [EPA]
National Institutes of Environmental Health Sciences [NIEHS]
National Toxicology Program [NTP]
Cell-based models are critical for drug discovery. Determining the natural cytotoxic effects resulting from test compounds is an essential research activity. A CellTox Green Cytotoxicity Assay to monitor cytotoxicity in real time of continues cell culture during 40 hours of the compound treatment was used to screen Tox21 10K library compounds in HepG2 cells. CellTox Green Cytotoxicity Assay is a nonlytic, homogeneous, biofluorescent method to measure cytotoxicity in cell culture after experimental manipulation. The assay system uses a proprietary asymmetric cyanine dye that is excluded from viable cells but preferentially stains the dead cell's DNA. […] Viable cells produce no appreciable increases in fluorescence. Therefore, the fluorescence signal produced by the binding interaction with dead cell DNA is proportional to cytotoxicity.
The mixture of HepG2 cell suspension and reagents were dispensed at 600cells/6 ul/well in 1536-well tissue culture treated black solid bottom plates using a Multidrop dispenser. After the assay plates were incubated at a 37 C/5% CO2 incubator for 5 hours, 23 nL of compounds dissolved in DMSO, positive and negative controls was transferred to the assay plate by a pintool work station. The plates were incubated at 37 C for 40 hours. The fluorescence intensity were measured at 0h, 8h, 16h, 24h, 32h and 40h time points using ViewLux plate reader during compound treatment.
Consider `O=C(O)c1ccccc1NCCc1ccccc1`, for which the Potency entry was “inactive”. For `CCOC(=O)N1CCC(n2c(=O)[nH]c3cc(Cl)ccc32)CC1`, the Potency entry was “inactive”. For the molecule `COc1ccccc1N=Nc1c(S(=O)(=O)O)cc2cc(S(=O)(=O)O)cc(NC(C)=O)c2c1O`, the Potency result is “inactive”. As to `Cc1ccnc2ccccc12`, the Potency result was “inactive”. As to `CCC(Cc1ccccc1)(C(=O)c1ccc(N2CCOCC2)cc1)N(C)C` (stereo not given), the Potency result is “inactive”. Still for that read-out and setting: the value for `O=C(O)c1c(O)c(-c2ccccc2)nc2ccccc12` was “inactive”; that for `CCCCCCCCCOC(C)=O` was “inactive”.

In the case of `CC(=N\O)/C(C)=N/O`, the Potency entry was “inactive”. The same measure, in the same setting: then `CCCOC(=O)c1ccc(C(=O)OCCC)nc1`, with “inactive”.

As to `OC(CCCN1CCCCC1)(c1ccccc1)c1ccccc1`, the Potency result is “inactive”. Take `O=Cc1c(Cl)cccc1Cl`: the Potency result is “inactive”. For the molecule `Cc1ccc(S(=O)(=O)NC2CCCCC2)cc1`, the Potency entry was “inactive”. Still for that read-out and setting: then `CC(C)(C)C(=O)C(Oc1ccc(Cl)cc1)n1ccnc1` (stereo not given), with “inactive”; and `CC(C)(O)c1ccccc1CC[C@@H](SCC1(CC(=O)O)CC1)c1cccc(/C=C/c2ccc3ccc(Cl)cc3n2)c1`, with “inactive”. On the same count and under the same terms, the value for `Cc1nc2ccccn2c(=O)c1CCN1CCC(C(=O)c2ccc(F)cc2)CC1` was “inactive”.

Turning to `CC(=O)CC(c1ccc([N+](=O)[O-])cc1)c1c(O)c2ccccc2oc1=O` (stereo not given), the Potency result was “inactive”. The same measure, in the same setting: then `CC(C)CCCCCOC(=O)CCCCC(=O)OCCCCCC(C)C`, with “inactive”; and `CCC(C(=O)OCCN(CC)CC)c1ccccc1` (stereo not given), with “inactive”. As for `Brc1cc(-c2ccc(Br)c(Br)c2Br)cc(Br)c1Br`, the Potency result was “inactive”.

With `CCOC(=O)[C@@H](C)Oc1ccc(Oc2nc3ccc(Cl)cc3o2)cc1`, the Potency entry was “inactive”. Take `CC1(C)O[C@@H]2C[C@H]3[C@@H]4CCC5=CC(=O)C=C[C@]5(C)[C@H]4[C@@H](O)C[C@]3(C)[C@]2(C(=O)CO)O1`: the Potency result is “inactive”. `C=C(C)C(=O)OCCOC(=O)CC(C)=O`: the Potency result is “inactive”. Turning to `C=CCCCCCCCCCCCCCCCC`, the cytotoxicity increase is -20.6% [at 6.97 µM] (inactive). In the case of `CC(C)c1nnc2ccc(-c3ocnc3-c3cc(F)ccc3F)cn12`, the Potency result is “inactive”. As to `CCOC(=O)C(C)Oc1ccc(Oc2nc3ccc(Cl)cc3o2)cc1` (stereo not given), the Potency result was “inactive”. As for `CC1=C(C=O)C(C)(C)CCC1`, the Potency result is “inactive”. On the same count and under the same terms, then `Fc1c(F)c(F)c(Br)c(F)c1F`, with “inactive”; and `CC(C)CCCC(=O)O`, with “inactive”; and `CCOC(=O)CC(=O)C(=O)OCC`, with “inactive”.

In the case of `ON(Cc1ccccc1)Cc1ccccc1`, the Potency result was “inactive”. As for `CN1Cc2cc(C(=O)N3CCC(C4CCNCC4)CC3)ccc2N[C@@H](CC(=O)O)C1=O`, the Potency entry was “inactive”. As for `CC(=O)[C@H]1CC[C@H]2[C@@H]3C=CC4=CC(=O)CC[C@@]4(C)[C@@H]3CC[C@]12C`, the Potency result is “inactive”.

With `O=C(O)c1cccnc1C(=O)O`, the Potency entry was “inactive”. Regarding `Cc1cc(S(=O)(=O)O)ccc1N=Nc1c(O)ccc2ccccc12`, the Potency entry is “inactive”.

Regarding `CO[C@H]1C=CO[C@@]2(C)Oc3c(C)c(O)c4c(O)c(c5c(c4c3C2=O)=NC2(CCN(CC(C)C)CC2)N=5)NC(=O)/C(C)=C\C=C/[C@H](C)[C@H](O)[C@@H](C)[C@@H](O)[C@@H](C)[C@H](OC(C)=O)[C@@H]1C`, the Potency was 47.9 µM (active).

As to `CC(COc1ccc(C(C)(C)C)cc1)OS(=O)OCCCl` (stereo not given), the Potency result is “inactive”.

Take `NCC1CCCC(CN)C1` (stereo not given): the Potency entry was “inactive”. The same measure, in the same setting: the value for `C[Si]1(C)O[Si](C)(C)O[Si](C)(C)O1` was “inactive”; that for `O=C(/C=C/c1ccccc1)OCCCc1ccccc1` was “inactive”.

Consider `NC(=O)N(O)[C@@H]1C=C[C@H](Oc2cccc(Oc3ccc(F)cc3)c2)C1`, for which the Potency was 38.9 µM (active).

These data come from PubChem BioAssay (Tox21).
